Results on 40 molecules are retold here after PubChem BioAssay (NCATS).

What is called viability is a read-out of living cells in per cent, often relative to untreated cells.

Records with an inconclusive call do not appear. The source made the active and inactive calls. Calls come from the whole dose curve; as a rule, active = well fitted cell-killing curve with a large enough effect; inconclusive = small, poorly fitted or top-dose-only effect, or effect the other way; inactive = no such curve, though single readings can be large or run the other way.
Potency is the fitted concentration of half-maximal effect.

The nature of this experiment: Quantitative High-Throughput drug screen in 47 multiple myeloma cell lines against the NCATS MIPE library collection: KMS12PE_JCRB cell viability assay (AID 1918972). Note: nearly all actives have a fitted effect of over 30% in size. Conditions: KMS12PE myeloma viability, CellTiter-Glo ATP, 48 h; series mostly up to 45.8 µM; viability: at the top concentration. From the text: PI: Beverly A. Mock Ph.D.
Laboratory of Cancer Biology and Genetics,
Center for Cancer Research, National Cancer Institute,
National Institute of Health, Bethesda, Maryland
Drug resistance and disease progression are common in multiple myeloma (MM) patients, underscoring the need for new therapeutic combinations. […] We hypothesized that effective combinations would reduce MYC expression and enhance p16 activity. […] These preclinical data identify potentially useful drug combinations for evaluation in drug-resistant MM and reveal potential mechanisms of combined drug sensitivity.
Described herein is the primary MIPE qHTS used to cherrypick compounds. Validated compounds were then further tested for potential synergistic activiy.
[1] Peat TJ, Gaikwad SM, Dubois W, Gyabaah-Kessie N, Zhang S, Gorjifard S, Phyo Z, Andres M, Hughitt VK, Simpson RM, Miller MA, Girvin AT, Taylor A, Williams D, D'Antonio N, Zhang Y, Rajagopalan A, Flietner E, Wilson K, Zhang X, Shinn P, Klumpp-Thomas C, McKnight C, Itkin Z, Chen L, Kazandijian D, Zhang J, Michalowski AM, Simmons JK, Keats J, Thomas CJ, Mock BA. Drug combinations identified by high-throughput screening promote cell cycle transition and upregulate Smad pathways in myeloma. Cancer Lett. 2023 Aug 1;568:216284. doi: 10.1016/j.canlet.2023.216284. Epub 2023 Jun 24. PMID: 37356470; PMCID: PMC10408729.
SEQUENCE No. (e.g., 1, 2, 3, etc.); […] (e.g., Cells, Incubation, Reagent, etc.); VALUE and DESCRIPTION.
1; Cells; 5 uL; white, solid bottom 1536-well Greiner assay plate.
2; Compounds; 23 nL; Kalypsis pin tool (Wako USA) equipped with a 1536-well pin head to transfer to the assay plates.
3; Incubation; 48 hours; 37C incubation.
4; Reagent;5uL; CellTiter Glo (Promega).
5; Detector; 425V; Luminescence; Viewlux PerkinElmer.
NOTES (numbers refer to Sequence numbers above)
1. The cell-based screening methods employed in this study were like those previously published. Briefly, the corresponding myeloma cell lines were screened in 1,536-well plates with 500 cells, 5-uL per well for inhibition of cell viability (assessed by measuring ATP levels with CellTiterGlo).
2. NCATS MIPE 4.0 library of approved and investigational drugs were added using the Kalypsis pin tool. Wells treated with DMSO only for 100% viability and media only wells for 0% viability were used as controls.
3. The assay plates were covered and incubated for 48 hours in a 37C, 5% CO2 incubator with controlled humidity.
4. After 48 hours, CellTilter-GloTM luminescent substrate mix (Promega) reagent was added to the assay plate and plates we incubated for 5 min at room temperature.
5. Signal was measured as median relative luminescence units on a ViewLux (PerkinElmer) multiplate reader.
[1] Heske CM, Davis MI, Baumgart JT, Wilson K, Gormally MV, Chen L, Zhang X, Ceribelli M, Duveau DY, Guha R, Ferrer M, Arnaldez FI, Ji J, Tran HL, Zhang Y, Mendoza A, Helman LJ, Thomas CJ. Matrix Screen Identifies Synergistic Combination of PARP Inhibitors and Nicotinamide Phosphoribosyltransferase (NAMPT) Inhibitors in Ewing Sarcoma. Clin Cancer Res. 2017 Dec 1;23(23):7301-7311. doi: 10.1158/1078-0432.CCR-17-1121. Epub 2017 Sep 12. PMID: 28899971; PMCID: PMC6636827.
With `Cc1ccc(S(=O)(=O)Nc2cc(Cl)ccc2C(=O)Nc2nc(-c3ccccc3)cs2)cc1`, the Potency is 2.64 µM (active). For the molecule `CC[C@H](CO)Nc1nc(NCc2ccccc2)c2ncn(C(C)C)c2n1`, the “viability” value is 91.9% (inactive).

With `Cn1c2cc(S(C)=O)sc2c2cnn(Cc3cccc(N)c3)c(=O)c21` (stereo not given), the “viability” value is 119% (inactive).

Consider `C1=CCOCc2cc(ccc2OCCN2CCCC2)Nc2nccc(n2)-c2cccc(c2)OCC1`, for which the Potency is 2.64 µM (active). `CC(=O)c1c(C)c2cnc(Nc3ccc(N4CCNCC4)cn3)nc2n(C2CCCC2)c1=O`: the Potency was 23.5 µM (active).

`c1nc2nc(Nc3ccc(N4CCOCC4)cc3)nc(NC3CCCCC3)c2[nH]1`: the Potency was 1.66 µM (active). For `COc1cc2c(Oc3ccc4[nH]c(C)cc4c3F)ncnc2cc1OCCCN1CCCC1`, the Potency was 2.64 µM (active).

`COc1cc2c(Oc3ccc(-c4cnc(Nc5ccc(F)cc5)n(C)c4=O)cc3F)ccnc2cc1OCCCN1CCOCC1`: the Potency is 1.87 µM (active). As to `Cc1cn(-c2cc(NC(=O)c3ccc(C)c(Nc4nccc(-c5cccnc5)n4)c3)cc(C(F)(F)F)c2)cn1`, the “viability” value is 107% (inactive).

Take `C=CC(=O)Nc1cc2c(Nc3ccc(F)c(Cl)c3)ncnc2cc1C#CC(C)(C)N1CCN(C)CC1`: the Potency is 0.833 µM (active). In the case of `C=C1C(=CC=C2CCC[C@]3(C)[C@@H]([C@H](C)C=C[C@H](C)C(C)C)CC[C@@H]23)C[C@@H](O)C[C@@H]1O`, the Potency is 0.662 µM (active). Consider `CC[C@@H]1C(=O)N(C)c2cnc(Nc3ccc(C(=O)NC4CCN(C)CC4)cc3OC)nc2N1C1CCCC1`, for which the Potency was 1.66 µM (active).

For the molecule `COc1ccc(-n2nc(C(N)=O)c3c2C(=O)N(c2ccc(N4CCCCC4=O)cc2)CC3)cc1`, the “viability” value was 132% (inactive). With `C=C1C(=CC=C2CCCC3(C)[C@@H]([C@H](C)C=CC=CC(O)(CC)CC)CC[C@@H]23)C[C@@H](O)C[C@@H]1O` (stereo not given in full), the Potency was 14.8 µM (active). Turning to `CCC(=C(c1ccccc1)c1ccc(OCCN(C)C)cc1)c1ccccc1`, the Potency is 13.2 µM (active). Still for that read-out and setting: the value for `COc1ccc(-c2cc3c(C)nc(N)nc3n(C3CCC(OCCO)CC3)c2=O)cn1` (stereo not given) was 0.372 µM (active); that for `C=CC(=O)Nc1cccc(Oc2nc(Nc3ccc(N4CCN(C)CC4)cc3)ncc2Cl)c1` was 1.87 µM (active); that for `O=C(NC1CCNCC1)c1[nH]ncc1NC(=O)c1c(Cl)cccc1Cl` was 0.935 µM (active). Still for that read-out and setting: the value for `COc1ccc(C(=O)CC2(O)C(=O)Nc3c(Cl)ccc(Cl)c32)cc1` (stereo not given) was 1.32 µM (active); that for `CC(C)(C)OC(=O)Nc1ccc(-c2cc(C(=O)NCCCCCCC(=O)NO)no2)cc1` was 0.935 µM (active).

With `O=C(O)CO.[NH2-].[NH2-].[Pt+2]`, the “viability” value is 126% (inactive). Regarding `C1Cc2[nH]nc(-c3nn[nH]n3)c2C1`, the “viability” value was 107% (inactive). For the molecule `C=CCn1c(=O)c2cnc(Nc3ccc(N4CCN(C)CC4)cc3)nc2n1-c1cccc(C(C)(C)O)n1`, the Potency was 0.118 µM (active). Take `CNC(=O)c1nn(C)c2c1C(C)(C)Cc1cnc(Nc3ccc(N4CCN(C)CC4)cc3)nc1-2`: the Potency was 1.05 µM (active). Consider `N#Cc1c(O)c2c(-c3ccc(-c4ccccc4O)cc3)csc2[nH]c1=O`, for which the “viability” value was 112% (inactive). Regarding `COc1cc2ncnc(Nc3ccc(F)c(Cl)c3)c2cc1NC(=O)C=CCN1CCCCC1`, the Potency is 1.87 µM (active). In the case of `N#CCNC(=O)c1ccc(-c2ccnc(Nc3ccc(N4CCOCC4)cc3)n2)cc1`, the Potency was 5.26 µM (active). Take `CCN1CCN(CC(=O)Nc2ccc(-c3cccc4c(=O)cc(N5CCOCC5)oc34)c3sc4ccccc4c23)CC1`: the Potency was 2.35 µM (active). Take `CCNC(=O)Nc1ccc2ncc(Nc3ccc(C)cc3)nc2n1`: the Potency is 2.35 µM (active). In the case of `CN1c2cc(O)c(N=NC(N)=O)cc2CC1S(=O)(=O)O` (stereo not given), the “viability” value is 90.4% (inactive). As to `CN(c1ncccc1CNc1nc(Nc2ccc3c(c2)CC(=O)N3)ncc1C(F)(F)F)S(C)(=O)=O`, the Potency was 8.33 µM (active).

In the case of `CC(C)c1ccc(Cn2ccc3c4c(N)nc(NC5CC5)nc4ccc32)cc1`, the Potency was 0.833 µM (active). In the case of `O=C(NCCCNc1nc(Nc2cccc(NC(=O)N3CCCC3)c2)ncc1I)c1cccs1`, the “viability” value was 93.2% (inactive).

Take `O=c1[nH]c(=O)n(C2CCCO2)cc1F` (stereo not given): the “viability” value was 124% [at 92.2 µM] (inactive).

Consider `O=C(C=Cc1cccc(S(=O)(=O)Nc2ccccc2)c1)NO`, for which the Potency is 1.36 µM (active).

As for `C[C@]12CC[C@H](O)CC1=CCC1C2CC[C@]2(C)C(n3cnc4ccccc43)=CCC12` (stereo not given in full), the “viability” value was 102% (inactive). Take `CC1=C(CO)C(=O)O[C@@H]([C@@H](C)[C@H]2CC[C@H]3[C@@H]4C[C@H]5O[C@]56[C@@H](O)C=CC(=O)[C@]6(C)[C@@H]4CC[C@]23C)C1`: the “viability” value is 117% (inactive). As for `Cc1nc2ccc(CN(C)c3ccc(C(=O)N[C@@H](CCC(=O)O)C(=O)O)s3)cc2c(=O)[nH]1`, the Potency was 0.0662 µM (active).

Take `COC(=O)C1=C(C)NC(C)=C(C(=O)OCCN2CCN(C(c3ccccc3)c3ccccc3)CC2)C1c1cccc([N+](=O)[O-])c1` (stereo not given): the “viability” value was 111% (inactive). Regarding `COc1ccc2c(c1)CC[C@@H](CN(C)CC(=O)O)[C@H]2c1ccccc1`, the Potency is 1.05 µM (active).
